Laboratory results: PubChem BioAssay (NCATS)
Unmarked numbers belong to inactive results. Active and inactive are the calls of the source. No rule for the calls is given here.

Tested on: HIV-1 nucleocapsid protein NCp7 (binding to TG oligonucleotide)
Assay: HIV Nucleocapsid (AID 346);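 also: potency is for inhibitors that block NC binding and lower polarization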
Settings: HIV-1 NC / fluorescein-TGTGTGTG probe, fluorescence polarization
In short: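 Reagents dispensed (10 nM TG4xF, 100 nM HIV-1 NC), plates spun, compounds pin-transferred, then incubated 1 hr at room temperature before FP imaging. Buffer: Hepes pH 7.5, 250mM NaCl, 1uM ZnCl2, 100 uM TCEP, 5 mM 2-mercaptoethanol.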
Potency is read from the fitted curve at half-maximal effect.

SMILES | Potency
O=C(Nc1cccc(F)c1)N1CC2(CCN(S(=O)(=O)c3ccccc3)CC2)C1 | > 20 µM
CN(C)C(=O)c1ccc(-c2ccc3ncnc(NCCN4CCOCC4)c3c2)cc1 | > 20 µM
COc1ccc(C(=O)N2CCC3(CCCN(Cc4ccccc4OC)C3)CC2)cc1 | > 20 µM
Cn1cc(-c2nc3cncnc3n(-c3ccccc3)c2=O)c2ccccc21 | 4.43 µM (active)
c1ccc(Nc2ncnc3ccc(-c4ccoc4)cc23)cc1 | > 20 µM
Cc1cnc(CNc2ccnc(-c3ccc(N(C)C)cc3)n2)cn1 | > 20 µM
COc1cccc(Nc2ncc3nc(-c4cn(C)c5ccccc45)c(=O)n(CCC#N)c3n2)c1 | > 20 µM
CC(=O)NCCNc1ncncc1-c1ccccc1C(F)(F)F | > 20 µM
CC(=O)NCCNc1ccnc(-c2ccccc2C)n1 | > 20 µM
O=C(c1cccc(F)c1)N1CCC2(CC1)CN(C(c1ccccc1)c1ccccc1)C2 | > 20 µM
Cc1ccccc1-c1nc(NCc2cccs2)c2ccccc2n1 | > 20 µM
COc1ccc(-n2c(=O)c(C)nc3cncnc32)cc1 | > 20 µM
COc1ccc2[nH]cc(CCNc3cc(-c4ccoc4)ncn3)c2c1 | > 20 µM
COc1cccc(Cn2c(=O)c(-c3cccc(Cl)c3)nc3cncnc32)c1 | > 20 µM
COc1ccccc1CN1CC2(CCN(C(=O)c3ccncc3)CC2)C1 | > 20 µM
O=C(Nc1ccccc1)N1CCCC2(CCN(C(=O)c3cccc(F)c3)CC2)C1 | > 20 µM
COc1ccc(-c2nc3cnc(N4CCN(C)CC4)nc3n(Cc3cccs3)c2=O)cc1 | > 4 µM
O=c1c(-c2ccc(F)cc2)nc2cncnc2n1Cc1ccccc1 | > 20 µM
COCCNc1nc(-c2ccccc2Cl)nc2ccccc12 | > 20 µM
N#Cc1ccc(CN2CCCC3(CCN(C(=O)c4cc(C(F)(F)F)cc(C(F)(F)F)c4)CC3)C2)cc1 | > 20 µM

SMILES | Potency
Cn1c(=O)c(-c2ccc(Cl)cc2)nc2cnc(Nc3ccccc3)nc21 | > 20 µM
O=S(=O)(c1ccccc1)N1CCC2(CCCN(Cc3nccs3)C2)CC1 | > 20 µM
N#Cc1ccc(CN2CCCC3(CCN(C(=O)c4cnccn4)CC3)C2)cc1 | > 20 µM
COc1cccc(Cn2c(=O)c(CCc3ccccc3)nc3cnc(OC)nc32)c1 | > 20 µM
COCCn1c(=O)c(-c2ccc(F)cc2)nc2cnc(Nc3cccc(OC)c3)nc21 | > 20 µM
c1nc(NCCN2CCOCC2)c2cc(-c3ccc4c(c3)OCO4)ccc2n1 | > 20 µM
Cc1noc(C)c1C(=O)N1CCC2(CCN(C(=O)Nc3ccccc3)CC2)CC1 | > 20 µM
c1cncc(-c2ccc3ncnc(NCCN4CCOCC4)c3c2)c1 | > 20 µM
COc1ccc(Oc2ncc3nc(CCc4ccccc4)c(=O)n(C4CC4)c3n2)cc1 | > 20 µM
COCCn1c(=O)c(-c2cc(F)cc(F)c2)nc2cnc(N(C)C)nc21 | > 20 µM
CS(=O)(=O)N1CCC2(CCCN(C(=O)Nc3cccc(F)c3)C2)CC1 | > 20 µM
O=c1c(-c2ccc(Cl)cc2)nc2cnc(N3CCOCC3)nc2n1Cc1ccc(F)cc1 | > 20 µM
COc1cccc(Cn2c(=O)c(-c3cccs3)nc3cnc(N4CCOCC4)nc32)c1 | > 20 µM
COc1ncc2nc(-c3cn(C)c4ccccc34)c(=O)n(Cc3ccc(F)cc3)c2n1 | > 20 µM
c1cncc(CNc2ncncc2-c2ccoc2)c1 | > 20 µM
N#Cc1cccc(-c2cncnc2NCc2cccnc2)c1 | > 20 µM
O=C(Nc1cccc(F)c1)N1CCCC2(CCN(C(=O)c3cccc(F)c3)CC2)C1 | > 20 µM
COc1cccc(-c2nccc(NCc3ccc(OC)cc3OC)n2)c1 | > 20 µM
COc1cccc(Nc2ncc3nc(-c4ccccc4)c(=O)n(Cc4cccs4)c3n2)c1 | > 20 µM
Cn1cccc1C(=O)N1CCC2(CCCN(Cc3ccc(C#N)cc3)C2)CC1 | > 20 µM
